# Screening data (PubChem BioAssay)
# The list is not random: actives were taken first. Their share in the collection is about 2.2%.
# APP 5UTR inh: inhibitors of APP translation via 5'UTR reporter, primary screen, APP 5'UTR luciferase, SH-SY5Y cells. SH-SY5Y APP 5'UTR-luciferase reporter, luminescence. inhibition, % at 2 µM. 0.82% of 190,000 active;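 active = inhibition above a set limit, derived from the sample mean plus 3 SD, cut at about 45% in these data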
# Ba/F3 V617F tox: reduced viability of JAK2V617F-dependent Ba/F3 cells, primary screen, JAK2V617F inhibitor project, cell-based, Ba/F3 EpoR-JAK2V617F, luminescence. inhibition, % at 5.6 µM. ATP luminescence. 1.1% of 220,000 active;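 active = inhibition above the campaign mean plus 3 SD over all tested compounds, cut at about 24% in these data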;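 also: cytokine-independent growth of Ba/F3 cells driven by EpoR plus mutant JAK2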
# BaF3 parental: parental Ba/F3 cell viability inhibition, counter-screen for JAK2V617F inhibitor project, murine pro-B, CellTiter-Glo luminescence. CellTiter-Glo ATP luminescence. inhibition, % at 5.6 µM. 1.1% of 220,000 active;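 active = inhibition above a per-campaign cutoff, the mean inhibition of all tested compounds plus 3 SD, cut at about 27% in these data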
# KLF5 inh: KLF5 expression inhibitors, primary screen, DLD-1 cells, luminescence. 0.23% of 290,000 active. inhibition, % at 5 µM. DLD-1 KLF5 promoter-luciferase reporter;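 active = inhibition above a per-plate limit of that plate's mean compound inhibition plus 3 SD, cut at about 60% in these data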;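 also: higher means less KLF5 promoter-driven luciferase light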
# IEC-6 cytotox: cytotoxicity in IEC-6 intestinal epithelial cells, primary screen, cytotoxicity control for KLF5 inhibitor project, cell-based, luminescence | IEC-6 cytotoxicity, luminescence viability | inhibition, % at 5 µM | 0.78% of 290,000 active | AID 1825, 2009; in the data active = inhibition above about 22%
# aSyn 5UTR inh: MLPCN primary screen, SNCA 5' untranslated region | inhibition, % (tested at 7.5 µM) | alpha-synuclein 5'UTR reporter, inhibitor activity | 0.82% of 300,000 active; in the data active = inhibition above about 60%;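 also: H4 neuroglioblastoma cells stably carrying SNCA 5'UTR luciferase fusion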
# BaF3 tox 2: parental Ba/F3 cell viability inhibition, counter-screen for JAK2V617F inhibitor project, murine pro-B, CellTiter-Glo luminescence | 31% of 580 active | inhibition, % at 5.6 µM | shares compounds with Ba/F3 V617F tox | cells kept alive by added IL-3;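 active = cell growth inhibition above the hit limit set in the earlier mutant JAK2 cell screen, cut at about 27% in these data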
# JAK2V617F confrm: viability loss in Ba/F3 EpoR-JAK2V617F cells, confirmation, JAK2V617F inhibitor project, cell-based, luminescence, triplicate; shares compounds with Ba/F3 V617F tox; CellTiter-Glo luminescence; inhibition, % at 5.6 µM; 66% of 580 active; AID 1521, 2009;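 active = mean inhibition above the hit cutoff derived in the earlier primary screen, cut at about 25% in these data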;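 also: higher means lower luminescence from reduced cell ATP and viability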
# Hits are given with their value; i = inactive; nt = no result given.
SMILES,APP 5UTR inh,Ba/F3 V617F tox,BaF3 parental,KLF5 inh,IEC-6 cytotox,aSyn 5UTR inh,BaF3 tox 2,JAK2V617F confrm
OCc1ccnc2oc3ccccc3c12,nt,nt,nt,nt,nt,i,nt,nt
CCN(CC(=O)Nc1c(F)cccc1F)C(=O)/C=C/c1ccc(S(=O)(=O)N2CCCCCC2)cc1,nt,nt,nt,nt,nt,78.4,nt,nt
COc1ccc(/C=C/C(=O)c2cc(F)ccc2OC(=O)c2ccccc2C)cc1OC,97,39,i,68,88,82,29,97
O=C(c1ccccc1)C(CCC(CN1CCOCC1)C(=O)c1ccccc1)CN1CCOCC1 (stereo unspecified),90,44,i,i,i,i,i,100
Cc1ccccc1OCCC(=O)Nc1ccc2c(C)cc(=O)oc2c1,nt,nt,nt,i,i,i,nt,nt
CCn1cc(CN2CCN(Cc3ccc(C)o3)C(CCO)C2)c2ccccc21 (stereo unspecified),i,44,i,i,i,i,i,i
O=C1NCCCCC1NS(=O)(=O)c1cccc(C(F)(F)F)c1 (stereo unspecified),nt,nt,nt,i,i,i,nt,nt
CC(=O)c1nn(-c2cccc(C)c2)cc1C(=O)c1cccc(Br)c1,nt,nt,nt,nt,nt,i,nt,nt
O=C(CSc1nc2ncc(Cl)cc2[nH]1)c1ccc2c(c1)OCO2,nt,88,i,i,i,i,i,i
O=C(Nc1ccc(N2CCOCC2)nc1)c1ccccc1Cl,nt,i,i,i,i,i,nt,nt
O=c1oc(-c2cccs2)nc2ccccc12,i,i,i,i,i,i,nt,nt
CN1CCN(C(=S)Nc2ccc(Cl)cc2)CC1,i,27,i,i,i,i,i,46
O=C(C[n+]1cc(-c2ccccc2)n2c1CCC2)N1c2ccccc2Sc2ccccc21,i,i,i,i,i,i,nt,nt
CCc1nc(N=C(N)N)nc2ccccc12,i,28,i,i,i,i,i,53
C/C(=N\NC(=O)c1ccc(NS(=O)(=O)c2cccs2)cc1)c1ccncc1,i,i,i,i,i,i,nt,nt
O=C1c2ccccc2S(=O)(=O)c2cc(N3CCN(c4ccccc4)CC3)ccc21,nt,nt,nt,nt,nt,i,nt,nt
CCOc1ccc(NC(=S)NNC(=O)CC(C)O)cc1 (stereo unspecified),i,26.4,i,i,i,i,i,i
COc1cccc(-c2cc(C(=O)N3CCOCC3)no2)c1,nt,nt,nt,i,i,i,nt,nt
CC[n+]1c(/C=C/Nc2ccccc2)oc2ccc(OC)cc21,i,i,i,i,i,i,nt,nt
Cc1cc(C(=O)Nc2cnc3ccccc3c2)ccc1[N+](=O)[O-],i,28,i,i,i,i,i,i
Cc1nc2cc(-c3ccccc3)sc2c(=O)n1N,i,25,i,65,i,111,48,37
Cc1ccc(S(=O)(=O)n2nccc2-c2c(-c3ccc(Cl)cc3)noc2C)cc1,nt,i,i,i,i,i,nt,nt
CCN(CC)C(=O)C1=C(C)NC(=O)NC1c1c(F)cccc1Cl (stereo unspecified),i,29,i,i,i,i,i,i
COc1ccc(Br)cc1S(=O)(=O)N1CCCc2ccccc21,nt,nt,nt,i,i,i,nt,nt
Cc1ccc(Nc2nc(N)nc(CCl)n2)cc1,nt,34,i,i,i,i,i,58
SMILES,APP 5UTR inh,Ba/F3 V617F tox,BaF3 parental,KLF5 inh,IEC-6 cytotox,aSyn 5UTR inh,BaF3 tox 2,JAK2V617F confrm
COC(=O)C1=C(C)NC(C)=C(C(=O)OC)C1c1ccccc1OCc1c(C)no[n+]1[O-],i,32.1,35.4,i,i,nt,nt,nt
CC1CCCN(CCCNC(=O)c2cc3c(Cl)nc4ccccc4c3s2)C1 (stereo unspecified),i,63.1,i,i,i,i,i,84.6
Nc1ccc(Nc2ccc([N+](=O)[O-])cc2[N+](=O)[O-])cc1,i,i,i,i,i,i,nt,nt
CCOc1ccc(Nc2nc(N)nc(CCl)n2)cc1,nt,99,i,i,100,96,i,99
Cc1ccc(N(C(=O)CNC(=O)c2ccco2)C(C(=O)NC2CCCCC2)c2cccnc2)cc1C (stereo unspecified),nt,nt,nt,i,i,i,nt,nt
Cc1ccc(N(CC(=O)Nc2cc(Cl)ccc2Oc2ccccc2)S(C)(=O)=O)cc1C,i,26,i,i,i,i,i,i
Cc1ccc(N(CC(O)CN2C(=O)NC(C)(C)C2=O)S(=O)(=O)c2ccc(C)cc2)cc1 (stereo unspecified),nt,25,i,i,i,i,i,i
COCCN(CC(=O)NCC1CCCO1)C(=O)CCC(=O)Nc1cc(C)on1 (stereo unspecified),i,35,i,i,i,i,i,i
CC1CC(C)CN(c2ccc(C(=O)NCc3ccc4c(c3)OCO4)cc2[N+](=O)[O-])C1 (stereo unspecified),i,i,i,i,i,i,nt,nt
Cc1cccc(-n2c3nc(=O)[nH]c(=O)c-3cc3cc([N+](=O)[O-])ccc32)c1,i,i,i,i,i,i,nt,nt
Cc1cccc(NC(=O)CN2C(=O)N/C(=C/c3cc(C)n(-c4cccnc4)c3C)C2=O)c1,i,i,i,i,i,i,nt,nt
COc1ccc(Cl)c(Cn2c(NCc3ccco3)nc3c2c(=O)n(C)c(=O)n3C)c1,i,37,i,i,i,nt,83,62
O=C(NCCCn1ccnc1)c1nn2c(C(F)(F)F)cc(-c3ccc(Br)cc3)nc2c1Cl,i,i,i,i,i,i,nt,nt
CCOC(=O)CSc1nnc(NC(=O)CCc2ccccc2)s1,nt,nt,nt,i,i,i,nt,nt
Cc1cc(NC(=O)NC2(C(F)(F)F)Oc3ccc(Cl)cc3O2)no1 (stereo unspecified),i,50.7,27.9,i,i,i,nt,nt
NC(=O)c1c(-c2ccc(Cl)cc2Cl)csc1NC(=O)Cc1ccccc1,i,38,i,i,i,i,40,65
Cc1cccc(OCC(=O)Nc2cc(C)ccc2O)c1,i,37,i,i,i,i,i,67
Nc1c(-c2ccccc2)cnn1-c1ccc(C(=O)O)cc1,i,52.8,i,i,i,i,i,i
CCOC(=O)Cc1ncccc1C(=O)Nc1ccc(Oc2ccccc2)cc1,i,i,i,i,i,i,nt,nt
O=C(Cc1ccccc1)Nc1scc(-c2ccccc2)c1C(=O)N1CCOCC1,i,i,i,i,i,i,nt,nt
COc1cc2c(cc1OC)CN(C(=O)COc1ccccc1[N+](=O)[O-])CC2,nt,nt,nt,i,i,i,nt,nt
COc1ccc(-c2cc(C(=O)N3CCN(c4ccccc4F)CC3)c3ccccc3n2)c(OC)c1,nt,nt,nt,i,i,i,nt,nt
Cc1ccc(/C=[N+](\[O-])c2ccc(N(C)C)cc2)c2nsnc12,61,47,i,i,i,i,i,i
Cc1ccc(S(=O)(=O)N(CC(=O)Nc2ccc(C(N)=O)cc2)C(=O)N2CCN(C)CC2)cc1,nt,nt,nt,nt,nt,i,nt,nt
Cc1ccc(NC(=S)N2CCN(C3CCCCC3)CC2)cc1,i,61,i,i,i,i,i,40
